This passage reports Potency results from PubChem BioAssay (NCATS).

Inconclusive results are not listed. Calls of active or inactive are those of the source. Calls come from the whole dose curve; as a rule, active = well fitted inhibition curve with a large enough effect; inconclusive = small, poorly fitted or top-dose-only effect; inactive = flat fitted curve, though single readings scatter.

Assay in all cases: qHTS profiling for inhibitors of Plasmodium falciparum proliferation (AID 504749); note: nearly all actives have a fitted effect of over 60% in size
Common to all, as to conditions: P. falciparum in erythrocytes, SYBR Green DNA, 72 h; series mostly up to 28.7 µM
(In general: In qHTS, concentration-response curves come from the screen itself.)

The test system of one test is PAD. A digest of the protocol:
(§1)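 Fluorescence of SYBR Green-bound parasite DNA, read at 485/535 nm, served as the growth measure. Infected erythrocytes were cultured with compound 72 h; artemisinin (0.29 uM) and DMSO wells defined the normalization range.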

The next test has as its system PC15. Put shortly:
as §1

A further test deals with PC26. Put shortly: as §1
For the next test, the system named is PC49. A digest of the protocol:
as §1

In the next test the test system is SC27B. A digest of the protocol: as §1
Another test relates to TAB109. A digest of the protocol: as §1
Another test concerns TAB113. A digest of the protocol: as §1
The next test has as its system TAB165. Put shortly: as §1
A further test relates to W2. A digest of the protocol: as §1
Potency is the fitted concentration of half-maximal effect.

Turning to `O=C(O)[C@H]1CN(C/C=C/P(=O)(O)O)CCN1`, the Potency result in the test with PAD, with PC15, in the test with PC26, in the test with PC49, in the test on SC27B and in the test on TAB109 was “inactive” in each case. Moreover, the Potency result in the test on TAB113, in the test on TAB165 and in the test with W2 was “inactive” in each case.

Turning to `O=P(O)(O)OC[C@H]1O[C@](O)(COP(=O)(O)O)[C@@H](O)[C@@H]1O`, the Potency result with PAD, in the test with PC15, in the test with PC26, with PC49, with SC27B and in the test on TAB109 was “inactive” each time. For the same compound, the Potency result with TAB113, in the test with TAB165 and with W2 was “inactive” in each case.

On to `CCc1ccc(S(=O)(=O)O)cc1`, for which the Potency result in the test on PAD, with PC15, in the test on PC26, in the test with PC49, in the test on SC27B and in the test on TAB109 was “inactive” in each case. Further, the Potency result with TAB113, in the test on TAB165 and with W2 was “inactive” throughout.

For `C=CC(=O)O`, the Potency result with PAD, with PC15, in the test with PC26, in the test with PC49, in the test with SC27B and with TAB109 was “inactive” in each case. In addition, the Potency result in the test with TAB113, in the test with TAB165 and in the test with W2 was “inactive” each time.

For `CC(C)CCC[C@@H](C)[C@H]1CC[C@H]2[C@@H]3CC=C4C[C@@H](O)CC[C@]4(C)[C@H]3CC[C@]12C`, the Potency entry with PAD, with PC15, with PC26, in the test with PC49, in the test with SC27B and in the test on TAB109 was “inactive” in each case. Also, the Potency result with TAB113, in the test on TAB165 and in the test with W2 was “inactive” each time.

On to `Nc1ncnc2c1ncn2[C@H]1CC[C@@H](CO)O1`, for which the Potency entry in the test with PAD, in the test with PC15, with PC26, in the test on PC49, in the test on SC27B and in the test on TAB109 was “inactive” throughout. Further, the Potency entry in the test on TAB113, with TAB165 and with W2 was “inactive” in each case.

As to `CC1=C(/C=C/C(C)=C/C=C/C(C)=C/C(=O)Oc2c(C)c(C)c3c(c2C)CC[C@@](C)(CCC[C@H](C)CCC[C@H](C)CCCC(C)C)O3)C(C)(C)CCC1`, the Potency result in the test with PAD, with PC15, with PC26, with PC49, in the test on SC27B and in the test with TAB109 was “inactive” each time. The Potency result in the test on TAB113, in the test with TAB165 and with W2 was “inactive” throughout.

Turning to `OC[C@H]1O[C@@H]2O[C@H]3[C@H](O)[C@@H](O)[C@@H](O[C@H]4[C@H](O)[C@@H](O)[C@@H](O[C@H]5[C@H](O)[C@@H](O)[C@@H](O[C@H]6[C@H](O)[C@@H](O)[C@@H](O[C@H]7[C@H](O)[C@@H](O)[C@@H](O[C@H]1[C@H](O)[C@H]2O)O[C@@H]7CO)O[C@@H]6CO)O[C@@H]5CO)O[C@@H]4CO)O[C@@H]3CO`, the Potency entry in the test with PAD, in the test with PC15, with PC26, in the test on PC49, in the test with SC27B and in the test with TAB109 was “inactive” each time. The Potency result in the test with TAB113, in the test with TAB165 and with W2 was “inactive” in each case.

As for `CN(C)c1ccc(C(=C2C=CC(=[N+](C)C)C=C2)c2c(O)c(S(=O)(=O)[O-])cc3cc(S(=O)(=O)O)ccc23)cc1`, the Potency entry with PAD, with PC15, in the test with PC26, in the test with PC49, in the test on SC27B and in the test with TAB109 was “inactive” in each case. Further, the Potency result in the test on TAB113, in the test on TAB165 and with W2 was “inactive” in each case.

In the case of `O=C(O)[C@H]1C(=CCO)O[C@H]2CC(=O)N12`, the Potency entry in the test on PAD, in the test with PC15, in the test with PC26, with PC49, in the test with SC27B and in the test on TAB109 was “inactive” throughout. Moreover, the Potency result in the test with TAB113, in the test on TAB165 and in the test on W2 was “inactive” throughout.

Consider `CCCCO`, for which the Potency result in the test on PAD, in the test with PC15, in the test on PC26, in the test on PC49, in the test on SC27B and with TAB109 was “inactive” each time. Further, the Potency entry with TAB113, in the test on TAB165 and in the test on W2 was “inactive” throughout.

On to `Nc1nccs1`, for which the Potency result with PAD, with PC15, in the test with PC26, in the test with PC49, with SC27B and with TAB109 was “inactive” each time. The Potency result in the test with TAB113, with TAB165 and in the test on W2 was “inactive” in each case.

Take `COc1ccc(-c2noc(CC(=O)O)c2-c2ccc(OC)cc2)cc1`: the Potency result with PAD, with PC15, in the test on PC26, in the test with PC49, in the test with SC27B and in the test on TAB109 was “inactive” each time. In addition, the Potency entry with TAB113, in the test with TAB165 and with W2 was “inactive” each time.

For the compound `NCC[C@H](O)C(=O)N[C@@H]1C[C@H](N)[C@@H](O[C@H]2O[C@H](CN)CC[C@H]2N)[C@H](O)[C@H]1O[C@H]1O[C@H](CO)[C@@H](O)[C@H](N)[C@H]1O`, the Potency entry in the test on PAD, in the test on PC15, with PC26, in the test with PC49, in the test on SC27B and with TAB109 was “inactive” throughout. Besides, the Potency result with TAB113, in the test with TAB165 and in the test on W2 was “inactive” in each case.

Consider `CCOC(=S)SSC(=S)OCC`, for which the Potency result with PAD, in the test on PC15, in the test on PC26, in the test on PC49, in the test with SC27B and with TAB109 was “inactive” throughout. Besides, the Potency entry with TAB113, in the test on TAB165 and with W2 was “inactive” in each case.

Regarding `CN(C)C=Nc1c(I)cc(I)c(CCC(=O)O)c1I`, the Potency entry in the test on PAD, with PC15, in the test on PC26, in the test with PC49, in the test on SC27B and in the test with TAB109 was “inactive” throughout. Besides, the Potency entry in the test on TAB113, in the test on TAB165 and in the test with W2 was “inactive” each time.

Turning to `CC1=CC(=O)NS(=O)(=O)O1`, the Potency result in the test on PAD, in the test with PC15, in the test with PC26, with PC49, with SC27B and in the test with TAB109 was “inactive” in each case. For the same compound, the Potency result in the test on TAB113, in the test with TAB165 and with W2 was “inactive” each time.

For `CNC(=O)C[C@@H](N)C(=O)N[C@@H](C(=O)N[C@@H]1C(=O)N2[C@@H]1SC(C)(C)[C@@H]2C(=O)O)c1ccc(O)cc1`, the Potency result in the test with PAD, in the test with PC15, with PC26, in the test with PC49, in the test with SC27B and with TAB109 was “inactive” in each case. The Potency entry with TAB113, in the test on TAB165 and in the test with W2 was “inactive” in each case.

As for `CCCOC(=O)c1ccccc1O`, the Potency result with PAD, in the test with PC15, in the test with PC26, with PC49, in the test on SC27B and with TAB113 was “inactive” in each case. Further, the Potency result with TAB165 was “inactive”.

As for `COc1ccc2c(c1)OC(C)(C)C(c1ccccc1)C2c1ccc(OCCN2CCCC2)cc1` (configuration not stated), the Potency is 8.91 µM (active) with PAD; 11.2 µM (active) in the test on PC15; 4.78 µM (active) in the test with PC26; 8.91 µM (active) in the test with SC27B; 3.16 µM (active) in the test on TAB109; 8.91 µM (active) in the test on TAB113. In addition, the Potency was 3.16 µM (active) in the test on TAB165 and 1.69 µM (active) in the test with W2.
